The results in this text go back to PubChem BioAssay.

Values without a mark were called inactive. Inconclusive results are not listed. Activity calls are given as the source filed them. Unless noted, no cut-off is given here; in the data, nearly all actives have AC50 up to about 26 µM.

For the first test, the system named is Aerobactin synthetase IucA (Klebsiella pneumoniae). Put plainly: inhibition of K. pneumoniae IucA enzyme – biochemical, Tocris library, absorbance (AID 1345561; call rule not given here;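 note: 100% = enzyme without compound and 0% = no enzyme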). The conditions noted are these: purified IucA enzyme assay, absorbance (OD) read-out; active compounds read low;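 tested at 8 µM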.
As a reminder, the remaining activity is the signal under treatment as a percentage of the control signal. `COc1ccc(/C=C/C(=O)Nc2ccccc2C(=O)O)cc1OC`: the remaining activity was 119%.

With `CC(C(=O)O)c1ccc(-c2ccccc2)c(F)c1` (configuration not stated), the remaining activity was 123%.

For `CC(C)NCC(O)COc1cccc2ccccc12` (configuration not stated), the remaining activity is 97.5%.

Regarding `O=[N+]([O-])c1cccc2cn[nH]c12`, the remaining activity is 107%.

Take `CC(C)NCC(O)COc1ccc(CC(N)=O)cc1` (configuration not stated): the remaining activity was 121%.

On to `CNCCC(Oc1ccc(C(F)(F)F)cc1)c1ccccc1` (configuration not stated), for which the remaining activity is 124%.

System in the next test: not listed separately
Put plainly: viability loss in pontine glioma line – cell-based, SU-DIPG-XVII, MIPE5.0, CellTiter-Glo, qHTS, dose response (AID 1347060). The conditions noted are these: CellTiter-Glo ATP luminescence.
Regarding `CS(=O)(=O)c1ccc(C2=C(c3ccccc3)C(=O)OC2)cc1`, the molecule was called inactive.

For the molecule `COc1ccc(/C=C/C(=O)Nc2ccccc2C(=O)O)cc1OC`, the molecule was classed as inactive.

In the case of `Nc1ncnc2c1ncn2[C@@H]1O[C@H](CO)[C@@H](O)[C@@H]1O`, the molecule was classed as inactive.

Take `CN(C)c1nc(N(C)C)nc(N(C)C)n1`: the result was inactive.

As for `COC(=O)[C@H](c1ccccc1Cl)N1CCc2sccc2C1`, the result was inactive.

Turning to `C[C@H]1COc2c(N3CCN(C)CC3)c(F)cc3c(=O)c(C(=O)O)cn1c23`, the outcome was inactive.

With `CCc1ccc(CCOc2ccc(CC3SC(=O)NC3=O)cc2)nc1` (configuration not stated), the outcome was inactive.

System in the next test: not listed separately
Nature of the test: viability loss in pontine glioma line – cell-based, SU-DIPG-XIII, MIPE4.0, CellTiter-Glo, qHTS, dose response (AID 1347061; cut-off not given, nearly all actives have AC50 up to about 37 µM;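 note: cells exposed to compound for 48 hours before readout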). The conditions noted are these: CellTiter-Glo ATP luminescence.
As for `CS(=O)(=O)c1ccc(C2=C(c3ccccc3)C(=O)OC2)cc1`, the result was inactive.

Regarding `COc1ccc(/C=C/C(=O)Nc2ccccc2C(=O)O)cc1OC`, the molecule was called inactive.

The term AC50 denotes the concentration giving half of the maximal activity seen. In the case of `CC(C(=O)O)c1ccc(-c2ccccc2)c(F)c1` (configuration not stated), the AC50 is 16.6 µM (active).

On to `C[C@H]1COc2c(N3CCN(C)CC3)c(F)cc3c(=O)c(C(=O)O)cn1c23`, for which the result was inactive.

System in a further test: not listed separately
Nature of the test: viability loss in pontine glioma line – cell-based, JHH-DIPG-1, MIPE4.0, CellTiter-Glo, qHTS, dose response (AID 1347062; cut-off not given, nearly all actives have AC50 up to about 27 µM). The conditions noted are these: JHH-DIPG-1 viability, CellTiter-Glo ATP luminescence. For orientation: ATP-based viability assays read luminescence as a measure of living cells.
For the molecule `CS(=O)(=O)c1ccc(C2=C(c3ccccc3)C(=O)OC2)cc1`, the outcome was inactive.

On to `CC(C(=O)O)c1ccc(-c2ccccc2)c(F)c1` (configuration not stated), for which the molecule was called inactive.

On to `O=c1ccc2ccc(O)c(O)c2o1`, for which the molecule was classed as inactive.

Consider `CN(C)c1nc(N(C)C)nc(N(C)C)n1`, for which the result was inactive.

Consider `COC(=O)[C@H](c1ccccc1Cl)N1CCc2sccc2C1`, for which the molecule was called inactive.

Turning to `C[C@H]1COc2c(N3CCN(C)CC3)c(F)cc3c(=O)c(C(=O)O)cn1c23`, the result was inactive.

Take `CC1=C(/C=C/C(C)=C/C=C/C(C)=C\C(=O)O)C(C)(C)CCC1`: the molecule was classed as inactive.

With `CCc1ccc(CCOc2ccc(CC3SC(=O)NC3=O)cc2)nc1` (configuration not stated), the result was inactive.

As for `CC[C@H]1OC(=O)[C@H](C)[C@@H](O[C@H]2C[C@@](C)(OC)[C@@H](O)[C@H](C)O2)[C@H](C)[C@@H](O[C@@H]2O[C@H](C)C[C@H](N(C)C)[C@H]2O)[C@](C)(OC)C[C@@H](C)C(=O)[C@H](C)[C@@H](O)[C@]1(C)O`, the molecule was called inactive.

System in a further test: not listed separately
Nature of the test: viability loss in pontine glioma line – cell-based, SU-DIPG-IV, MIPE4.0, CellTiter-Glo, qHTS, dose response (AID 1347063; cut-off not given, nearly all actives have AC50 up to about 30 µM;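 note: compound exposure lasted 48 hours before the viability readout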). The conditions noted are these: CellTiter-Glo ATP luminescence.
For `CS(=O)(=O)c1ccc(C2=C(c3ccccc3)C(=O)OC2)cc1`, the molecule was classed as inactive.

Turning to `COc1ccc(/C=C/C(=O)Nc2ccccc2C(=O)O)cc1OC`, the outcome was inactive.

Turning to `CN(C)c1nc(N(C)C)nc(N(C)C)n1`, the molecule was called inactive.

For `COC(=O)[C@H](c1ccccc1Cl)N1CCc2sccc2C1`, the result was inactive.

Take `C[C@H]1COc2c(N3CCN(C)CC3)c(F)cc3c(=O)c(C(=O)O)cn1c23`: the call was inactive.

For `CC[C@H]1OC(=O)[C@H](C)[C@@H](O[C@H]2C[C@@](C)(OC)[C@@H](O)[C@H](C)O2)[C@H](C)[C@@H](O[C@@H]2O[C@H](C)C[C@H](N(C)C)[C@H]2O)[C@](C)(OC)C[C@@H](C)C(=O)[C@H](C)[C@@H](O)[C@]1(C)O`, the call was inactive.

System in the next test: not listed separately
Put plainly: viability loss in pontine glioma line – cell-based, SU-DIPG-XIII, MIPE5.0, CellTiter-Glo, qHTS, dose response (AID 1347064; cut-off not given, nearly all actives have AC50 up to about 23 µM). The conditions noted are these: CellTiter-Glo ATP luminescence.
For `CS(=O)(=O)c1ccc(C2=C(c3ccccc3)C(=O)OC2)cc1`, the molecule was called inactive.

`COc1ccc(/C=C/C(=O)Nc2ccccc2C(=O)O)cc1OC`: the result was inactive.

As to `CC(C(=O)O)c1ccc(-c2ccccc2)c(F)c1` (configuration not stated), the call was inactive.

For the molecule `Nc1ncnc2c1ncn2[C@@H]1O[C@H](CO)[C@@H](O)[C@@H]1O`, the result was inactive.

For the molecule `CN(C)c1nc(N(C)C)nc(N(C)C)n1`, the outcome was inactive.

With `COC(=O)[C@H](c1ccccc1Cl)N1CCc2sccc2C1`, the molecule was called inactive.

Take `C[C@H]1COc2c(N3CCN(C)CC3)c(F)cc3c(=O)c(C(=O)O)cn1c23`: the molecule was classed as inactive.

`CC1=C(/C=C/C(C)=C/C=C/C(C)=C\C(=O)O)C(C)(C)CCC1`: the call was inactive.

Take `CCc1ccc(CCOc2ccc(CC3SC(=O)NC3=O)cc2)nc1` (configuration not stated): the molecule was called inactive.

System in the next test: not listed separately
Nature of the test: viability loss in pontine glioma line – cell-based, SU-DIPG-XXV, MIPE5.0, CellTiter-Glo, qHTS, dose response (AID 1347065).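 Note: cells exposed to compound for 48 hours before ATP readout.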 The conditions noted are these: CellTiter-Glo ATP luminescence.
In the case of `CS(=O)(=O)c1ccc(C2=C(c3ccccc3)C(=O)OC2)cc1`, the result was inactive.

Take `COc1ccc(/C=C/C(=O)Nc2ccccc2C(=O)O)cc1OC`: the outcome was inactive.

As for `CC(C(=O)O)c1ccc(-c2ccccc2)c(F)c1` (configuration not stated), the molecule was classed as inactive.

As to `Nc1ncnc2c1ncn2[C@@H]1O[C@H](CO)[C@@H](O)[C@@H]1O`, the result was inactive.

Turning to `CN(C)c1nc(N(C)C)nc(N(C)C)n1`, the result was inactive.

For the molecule `COC(=O)[C@H](c1ccccc1Cl)N1CCc2sccc2C1`, the call was inactive.

As for `C[C@H]1COc2c(N3CCN(C)CC3)c(F)cc3c(=O)c(C(=O)O)cn1c23`, the molecule was classed as inactive.

Take `CC1=C(/C=C/C(C)=C/C=C/C(C)=C\C(=O)O)C(C)(C)CCC1`: the half-maximal activity concentration (AC50) is 6.61 µM (active).

In the case of `CCc1ccc(CCOc2ccc(CC3SC(=O)NC3=O)cc2)nc1` (configuration not stated), the call was inactive.

System in the next test: not listed separately
Nature of the test: growth inhibition of DIPG cells – cell-based, MIPE4.0 library, CellTiter-Glo luminescence, qHTS (AID 1347066; cut-off not given, nearly all actives have AC50 up to about 30 µM;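 note: cells exposed to compound for 48 hours before readout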). The conditions noted are these: SU-DIPG-VI viability, CellTiter-Glo ATP luminescence.
`CS(=O)(=O)c1ccc(C2=C(c3ccccc3)C(=O)OC2)cc1`: the molecule was called inactive.

`CC(C(=O)O)c1ccc(-c2ccccc2)c(F)c1` (configuration not stated): the call was inactive.

In the case of `COC(=O)[C@H](c1ccccc1Cl)N1CCc2sccc2C1`, the call was inactive.

As for `C[C@H]1COc2c(N3CCN(C)CC3)c(F)cc3c(=O)c(C(=O)O)cn1c23`, the molecule was called inactive.

In the case of `CC1=C(/C=C/C(C)=C/C=C/C(C)=C\C(=O)O)C(C)(C)CCC1`, the outcome was inactive.

For `CCc1ccc(CCOc2ccc(CC3SC(=O)NC3=O)cc2)nc1` (configuration not stated), the outcome was inactive.

`CC[C@H]1OC(=O)[C@H](C)[C@@H](O[C@H]2C[C@@](C)(OC)[C@@H](O)[C@H](C)O2)[C@H](C)[C@@H](O[C@@H]2O[C@H](C)C[C@H](N(C)C)[C@H]2O)[C@](C)(OC)C[C@@H](C)C(=O)[C@H](C)[C@@H](O)[C@]1(C)O`: the result was inactive.
